# Shown are actives, neighbours in structure and some others; about 18% of the full set was active somewhere.
# DT40 TDP1 no CPT: qHTS for Inhibitors of human tyrosyl-DNA phosphodiesterase 1 (TDP1): qHTS in cells in absence of CPT | DT40 Tdp1-/- hTDP1 cells, no CPT, ATP luminescence, 48 h | Potency, µM (doses to about 46.2 µM), for inactives: at the top dose activity change, negative = growth inhibition, most hits filed as inhibitors | hit rate 15% among 420,000 | AID 686978, 2013; note: potency is the fitted concentration of half-maximal effect; nearly all actives have a fitted effect of over 55% in size
#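 Camptothecin absent (DMSO only). Human TDP1-complemented DT40 knockout cells, 400 cells/well, 37 °C for minimum 48 hr; ATP measured via CellTiter-Glo, 30 min dark incubation, luminescence.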
# IL1B secr inh: blocks inflammasome-driven IL-1 beta release. THP-1 LPS/ATP IL-1B secretion, AlphaLISA, 16 h; hits give low values. activity change, % at 57.5 µM. hit rate 4.7% among 360,000. AID 743279; in the data active = activity change below about -50%; inconclusive = mostly about -30% to -49%
#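 Secreted IL-1B measured by AlphaLISA bead assay after 16 h compound exposure of THP-1 cells; compounds (final up to 57.5 uM) added 1 h before LPS (250 ng/mL) and ATP (1.25 mM) stimulation; lower signal means less secretion.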
# RORg inh: ROR gamma (mouse) transcription inhibition; P51450; Drosophila S2 Gal4-RORgamma UAS-luciferase reporter, 20 h; Potency, µM (titrated, usually from 53.6 µM), inactives show top-dose activity change, negative = inhibition, hits mostly inhibitors; hit rate 5.4% among 310,000; note: potency is the fitted concentration of half-maximal effect; nearly all actives have a fitted effect of over 60% in size
# Target sequence (P51450 whole entry, looked up, the tested form may be a part): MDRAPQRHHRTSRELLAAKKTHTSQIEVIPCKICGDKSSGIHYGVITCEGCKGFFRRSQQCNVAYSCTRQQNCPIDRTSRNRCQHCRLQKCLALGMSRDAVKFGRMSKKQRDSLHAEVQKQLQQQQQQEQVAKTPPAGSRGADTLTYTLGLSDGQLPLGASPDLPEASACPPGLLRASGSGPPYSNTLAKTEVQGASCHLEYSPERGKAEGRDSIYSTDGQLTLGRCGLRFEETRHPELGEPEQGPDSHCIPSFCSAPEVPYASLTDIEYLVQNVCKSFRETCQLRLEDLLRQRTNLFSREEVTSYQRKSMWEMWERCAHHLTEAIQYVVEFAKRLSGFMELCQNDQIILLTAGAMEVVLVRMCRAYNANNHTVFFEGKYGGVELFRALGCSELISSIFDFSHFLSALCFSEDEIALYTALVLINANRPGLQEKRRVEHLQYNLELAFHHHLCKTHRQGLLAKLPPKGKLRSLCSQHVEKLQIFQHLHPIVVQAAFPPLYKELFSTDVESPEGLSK
#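 Stable Schneider cell line, Gal4 DNA-binding domain fused to ROR gamma, UAS-luciferase. Cmpd 1 hr RT → CuSO4 700 uM final → 20 hr RT → luciferase reagent 10 min → luminescence.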
# TDP1 cell CPT: DT40-hTDP1 cell growth loss with CPT; chicken DT40 Tdp1-/-;hTDP1 cells + 20 nM CPT, ATP luminescence, 48 h; Potency, µM (doses to about 46.2 µM), inactives show at the highest dose activity change, negative = growth inhibition, most hits filed as inhibitors; hit rate 12% among 420,000; note: potency is the fitted concentration of half-maximal effect; nearly all actives have a fitted effect of over 55% in size
#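 Chicken DT40 Tdp1-/- cells stably complemented with human TDP1 were seeded at 400 cells/well in medium containing 20 nM camptothecin, exposed to pin-transferred compounds, and grown at 37 °C for at least 48 hr. Viability was read as ATP luminescence.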
# Gal4-VP16 FLuc: Gal4-VP16 reporter inhibition counter-screen. Drosophila S2 Gal4-VP16 UAS-luciferase, luminescence, 20 h. hit rate 3.5% among 310,000. Potency, µM (top dose mostly 53.6 µM), for inactives: top-dose activity, negative = inhibition, actives largely listed as inhibitors;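 note: Gal4-VP16 expression switched on by copper sulfate through the metallothionein promoter; potency is the fitted concentration of half-maximal effect; nearly all actives have a fitted effect of over 50% in size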
# LDHA inh: LDHA (human) enzyme inhibition; P00338; purified LDHA, NADH/diaphorase-resazurin fluorescence; hits give low values; activity change, % (values are at about 110 or 230 µM); hit rate 0.15% among 480,000; in the data active = activity change below about -30%; inconclusive = mostly about -25% to -30%;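 note: plate controls were DMSO wells for no effect and wells without enzyme for full effect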
#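 Human LDH5 at 2 nM final in Tris HCl pH 7.4 with 0.06 mM NADH and 0.2 mM pyruvate, reacted 5 minutes at room temperature. Remaining NADH coupled via diaphorase/resazurin; resorufin fluorescence read at 0 and 20 minutes, normalized to enzyme-free and DMSO wells.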
# Numbers without * were called inactive; ? = inconclusive; nt = not tested or not shown. Unless noted, calls come from the whole dose curve; as a rule, active = well fitted curve in the direction sought with a large enough effect; inconclusive = small, poorly fitted or top-dose-only effect, or another doubt; inactive = no such curve, though single readings can be large; an effect the other way counts as inactive or inconclusive. Unless noted, % is set by controls: 0 for no effect and ±100 for the full control effect.
SMILES,DT40 TDP1 no CPT,IL1B secr inh,RORg inh,TDP1 cell CPT,Gal4-VP16 FLuc,LDHA inh
CCOc1ccc(C(=O)Nc2cccc(NC(=O)c3cccs3)c2)cc1[N+](=O)[O-],18.4µM*,-25.4,38.1%,?,-2.1%,0.3
COc1cc2cc(CNc3ccc(C)cc3)c(=O)n(CC(=O)Nc3ccc(F)cc3F)c2cc1OC,16.4µM*,nt,nt,?,nt,24.2
COc1ccc(F)cc1C(=O)C1CCCN(Cc2ccc(Oc3ncccn3)cc2)C1 (stereo unspecified),?,-5.9,24.3%,-24.1%,22.0%,-7.8
COCCn1c(=O)c(-c2ccccc2)nc2cnc(Nc3ccccc3)nc21,-9.9%,nt,-1.9%,12.2%,1.8%,nt
COc1ccccc1CN1C(=O)CN(C2CCCCCC2)C(=O)C1c1ccc(F)cc1 (stereo unspecified),17.8µM*,-21.2,22.9%,20.6µM*,0.9%,-2.3
CC(=O)Nc1cc(-c2ccc(S(C)(=O)=O)cc2)cn2c(-c3ccc(F)cc3)cnc12,?,?,nt,?,nt,-5.3
COC(=O)c1sc2ccccc2c1S(=O)(=O)Nc1cc(OC)c(OC)c(OC)c1,nt,nt,nt,nt,nt,14.8
Cc1ccc2c(c1)nnn2C1CCN(S(=O)(=O)c2cccc(S(=O)(=O)N(C)C)c2)CC1,14.6µM*,-16.5,26.2%,18.4µM*,-10.9%,-1.7
Nc1ccc(C(=O)Nc2ccc3cc(S(=O)(=O)O)ccc3c2)cc1,-6.5%,3.4,nt,-1.0%,nt,-5.5
COc1ccc(NS(=O)(=O)c2cc(Br)cc3c2N(C(C)=O)CC3)cc1,11.6µM*,58.5,17.4%,8.2µM*,-2.7%,-3.3
CCN(CC)S(=O)(=O)c1cc(NC(=O)Cc2n[nH]c(=O)c3ccccc23)ccc1C,13µM*,-10.1,?,?,-22.4%,-7.1
c1ccc(-n2nnnc2SCc2cccc(CSc3nnnn3-c3ccccc3)n2)cc1,13µM*,-9.9,99.4%,?,0.9%,0.2
COC(=O)[C@@]12C[C@@H](CC(=O)NCc3cccs3)C(=O)N(CCc3ccc(OC)c(OC)c3)C1=CCC(C)(C)C2,?,?,nt,20.6µM*,nt,1.9
Cc1cc(CCCCCCCCc2cc(C)cc(=O)o2)oc(=O)c1,16.4µM*,6.9,36.1%,?,?,-1.9
C/C(=N/Nc1ccc([N+](=O)[O-])cc1)c1ccncc1,nt,nt,nt,nt,nt,4.2
CC(C)CC(=O)NCc1ccc2[nH]c3c(c2c1)CCCC3,-19.6%,9.4,44.9%,-28.9%,-22.2%,1.9
CSc1nnc(C)c(/C=C/Nc2ccc(C)cc2)n1,18.4µM*,-0.8,-26.5%,-15.2%,4.9%,-0.3
C(=C\c1nnc2c3ccccc3ncn12)/c1ccccc1,4.61µM*,45.0,?,5.17µM*,?,-0.6
CCN(CC)c1cccc(OCC(=O)N2c3ccccc3CC2C)c1 (stereo unspecified),18.4µM*,-1.1,nt,?,nt,6.4
CC(=O)N1CCc2cc(S(=O)(=O)NC(C(=O)Nc3ccc4c(c3)OCCO4)C(C)C)ccc21 (stereo unspecified),-11.1%,9.8,-1.8%,-1.2%,-8.5%,-1.6
c1coc(-c2cc(CSc3nnc(-c4ccncc4)o3)no2)c1,nt,nt,nt,nt,nt,-4.6
N#Cc1ccsc1NC(=O)CN1CCCCCC1,?,41.1,-26.0%,-27.4%,1.6%,-3.1
COc1ccc(NS(=O)(=O)c2ccc(-c3cnc(C4CC4)o3)cc2)cc1Cl,1.46µM*,nt,nt,0.651µM*,nt,0.2
COc1ccc(C(O)Cn2ccsc2=NC(C)=O)cc1 (stereo unspecified),?,26.4,-19.7%,23.1µM*,4.0%,3.9
CCCc1ccc(NC(=O)Cc2c[nH]c3ccccc23)cc1,nt,nt,nt,nt,nt,0.4
SMILES,DT40 TDP1 no CPT,IL1B secr inh,RORg inh,TDP1 cell CPT,Gal4-VP16 FLuc,LDHA inh
CS(=O)(=O)N1CCc2cc(S(=O)(=O)NCCNS(=O)(=O)c3ccc4c(c3)CCN4S(C)(=O)=O)ccc21,7.4%,27.0,1.5%,1.1%,-4.3%,-3.2
COc1ccc(C(=O)Nc2ccccc2C(=O)Nc2ccccc2C(=O)O)cc1,23.1µM*,30.8,-17.9%,18.4µM*,-22.3%,-8.6
CN(CC(=O)Nc1cccc(F)c1)C(=O)/C=C/c1ccc(Br)s1,-28.6%,-28.9,nt,?,nt,-4.2
C(=C\c1ccnc2ccccc12)/c1ccccc1,12.6µM*,nt,nt,?,nt,-0.6
Cc1ccc(OCCOc2ccc3ccc(=O)oc3c2)cc1C,nt,nt,nt,nt,nt,11.1
CCCCNC(=O)c1nc(C2CCN(S(=O)(=O)c3cccc(C(F)(F)F)c3)CC2)oc1-c1ccccc1,8.2µM*,13.0,nt,9.2µM*,nt,-6.2
COc1ccc(/C=N/NC(=O)c2nc(-c3ccccc3)cc(-c3ccccc3)n2)cc1,25.9µM*,-79.5*,29.3%,?,-4.1%,-7.8
COc1ccc(C(C)=O)cc1CN(C)CC12CC3CC(CC(C3)C1)C2,nt,nt,nt,nt,nt,-1.9
O=S(=O)(NCCO)c1ccc(Oc2ccc(S(=O)(=O)NCCO)cc2)cc1,nt,nt,nt,nt,nt,0.1
Cc1cc(OC(C)C)nc(NCc2ccccc2)n1,13µM*,4.4,-28.6%,?,-16.6%,-8.6
COc1cc2cncc(Cc3ccc(Cl)cc3)c2cc1OC,18.4µM*,-11.0,nt,14.6µM*,nt,-3.2
COc1ccc(NC(=O)c2oc3ccccc3c2NC(=O)C(C)(C)C)cc1,?,-55.1*,-23.6%,?,28.2%,18.9
COC(=O)c1cccc2c1-c1ccccc1/C2=N\NC(N)=O,14.6µM*,?,-33.7%,?,-9.1%,-3.7
Cn1cc(-c2nnc(-c3ccccc3)o2)c2ccccc21,?,0.0,1.41µM*,-18.7%,?,-0.9
Cc1ccc(-n2cccn2)c(CN2CCCC(C(=O)c3sccc3C)C2)c1 (stereo unspecified),23.1µM*,-95.2*,-22.6%,23.1µM*,-9.2%,3.4
O=C(NCc1cccs1)c1cc(-c2ccncc2)nc2ccc(Br)cc12,nt,nt,11.0%,nt,-3.4%,nt
CSc1ncc(Cl)c(C(=O)Nc2ccc(S(=O)(=O)N3CCC(C)CC3)cc2)n1,23.1µM*,nt,nt,23.1µM*,nt,1.9
Cc1ccc(/C=C/C(=O)c2ccc(-c3ccccc3)cc2)c(C)c1,nt,nt,nt,nt,nt,4.8
CNC(=O)NC(=O)C(C)SC(C)c1c(F)cccc1F (stereo unspecified),nt,nt,nt,nt,nt,0.1
O=S(Cc1cccc(F)c1)Cc1cccc(C(F)(F)F)c1 (stereo unspecified),nt,nt,nt,nt,nt,-0.5
Cc1ccc2c(c1)nnn2C1CCN(CC(=O)N(c2ccccc2)c2ccccc2)CC1,13µM*,?,0.6%,13µM*,0.4%,-5.0

# Bioassay records: PubChem, National Center for Advancing Translational Sciences (NCATS)
